The values below come from PubChem BioAssay (Tox21).

Several values for one entry are separate records, joined by “and”; a condition that tells them apart may be missing. Equal values may be shown once. Inconclusive results are not listed. Where a structure was tested more than once in an assay, its records may differ in their call. Activity calls are given as the source filed them. Unless noted, calls come from the whole dose curve.

Experiment [1] can be described thus: Nuclear factor erythroid 2-related factor 2/antioxidant responsive element (Nrf2/ARE) small molecule agonists: luciferase reporter gene qHTS assay in human keratinocytes (AID 1919969). Note: nearly all actives have a fitted effect of over 35% in size. Note: potency is the fitted concentration of half-maximal effect.
The target of experiment [2] is Gonadotropin-releasing hormone receptor (Homo sapiens) (UniProt P30968). As to the kind of experiment: Human gonadotropin-releasing hormone receptor (GnRHR) small molecule agonists, calcium flux assay in GnRHR-HEK293 cells (AID 1920063). Note: nearly all actives have a fitted effect of over 35% in size. In a few lines:
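Stable human GnRHR HEK293 line. 18 h plating, then calcium dye for 1 h at 37 C. Agonist-mode compound addition from DMSO stocks; fluorescence monitored 3 min.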
In general terms: Calcium assays in cells follow changes in intracellular calcium, usually with a dye or a luminescent sensor.

Experiment [3] can be described thus: p53 small molecule agonists, cell-based qHTS assay with human liver microsomes (AID 1963577). In a few lines:
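Fluorescence of the beta-lactamase reporter in p53RE-bla cells, detected with LiveBLAzer substrate (2 h, room temperature, dark), served as the read-out after 16 h compound exposure at 37 C with human liver microsomes and NADPH, each 0.5 mg/mL final.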

The nature of experiment [4]: p53 small molecule agonists, cell-based qHTS assay with rat liver microsomes (AID 1963578). In a few lines: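 Cells carrying a p53 response element–beta-lactamase reporter were plated and rested 5 h, then dosed with compound in DMSO plus rat liver microsomes and NADPH, each at 0.5 mg/mL final. After 16 h at 37 C, LiveBLAzer substrate was added for 2 h.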
Experiment [5] is described as follows: p53 small molecule agonists, cell-based qHTS assay with human liver microsomes: qHTS cell viability counter screen (AID 1963579). Note: nearly all actives have a fitted effect of over 45% in size. A digest of the protocol: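 Cytotoxicity counter screen: p53RE-bla, 4,000 cells/well; 5 h settle, 37 C/5% CO2; cpd + HLM 0.5 mg/mL + NADPH 0.5 mg/mL (final); 16 h, 37 C; CellTiter-Glo, 30 min RT, luminescence.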
Background: qHTS replaces the single test concentration by a dilution series.

Experiment [6] in a line: p53 small molecule agonists, cell-based qHTS assay: qHTS cell viability counter screen (AID 1963581). Note: nearly all actives have a fitted effect of over 45% in size. In a few lines: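 qHTS counter screen: 16 h compound exposure at 37 C of p53RE-bla HCT-116 cells (4,000 per well, seeded 5 h prior), cell viability by ATP luminescence.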
Experiment [7] is described as follows: p53 small molecule agonists, cell-based qHTS assay (AID 1963582; active = well fitted activation curve with a large enough effect in the signal ratio in the repeat runs, not every such curve was filed as active; the % refers to the signal ratio). In a few lines:
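Measured: fluorescence from cleaved LiveBLAzer substrate. System: p53RE-bla cells, 16 h compound treatment at 37 C, 2 h substrate step at room temperature.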

Experiment [8] addresses 5-hydroxytryptamine receptor 2A (Homo sapiens) (UniProt P28223). The experiment is described as follows: 5-hydroxytryptamine receptor 2A (HTR2A) small molecule antagonists, cell-based qHTS assay (AID 1963586). Note: nearly all actives have a fitted effect of over 45% in size. A digest of the protocol:
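CHO cells stably expressing human HTR2A were plated for 18 h at 37 C, then loaded with calcium dye for 1 h. Compounds were preincubated 5 min at room temperature before DOI (4 nM solution) was added. Kinetic fluorescence was read for 3 min.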

The target is the same in experiment [9]. The experiment is described as follows: 5-hydroxytryptamine receptor 2A (HTR2A) small molecule agonists, cell-based qHTS assay (AID 1963587). Note: nearly all actives have a fitted effect of over 30% in size. A digest of the protocol:
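HTR2A-CHO cells, plated 18 h at 37 C/5% CO2, dye-loaded 1 h at 37 C; compounds in DMSO added by pin tool (agonist mode). Intracellular calcium flux read as kinetic fluorescence on FDSS over 2 min at 1 s intervals.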

For experiment [10], the target named is Muscarinic acetylcholine receptor M1 (Homo sapiens) (UniProt P11229). The experiment is described as follows: Cholinergic receptor muscarinic 1 (CHRM1) small molecule antagonists, cell-based qHTS assay (AID 1963588). Note: nearly all actives have a fitted effect of over 40% in size. A digest of the protocol: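 Compounds were tested at 15 concentrations in three independent runs. Dye-loaded CHRM1-CHO cells were exposed 5 min at room temperature before stimulation by acetylcholine added at 50nM. Intracellular calcium was read kinetically on FDSS for 3 min.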

The target is the same in experiment [11]. The experiment is described as follows: Cholinergic receptor muscarinic 1 (CHRM1) small molecule agonists, cell-based qHTS assay (AID 1963589). Note: nearly all actives have a fitted effect of over 35% in size. Note: potency is the fitted concentration of half-maximal effect. In a few lines:
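Kinetic fluorescence (1 s intervals) of calcium-sensitive dye in human M1 CHO cells after compound addition; cells pre-incubated 18 h at 37 C/5% CO2 and dye-loaded 1 h.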

A short description of experiment [12]: cAMP Responsive Elements (CRE) small molecule agonists, cell-based qHTS assay (AID 1963590). In a few lines:
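Test agents in DMSO were incubated 3 h at 37 C/5% CO2 with CRE-bla HEK 293T cells seeded 18 h earlier; LiveBLAzer B/G FRET substrate was added and read after 2 h at room temperature.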

A short description of experiment [13]: cAMP Responsive Elements (CRE) small molecule antagonists, cell-based qHTS assay (AID 1963591; active = well fitted inhibition curve with a large enough effect in the signal ratio in the repeat runs, not every such curve was filed as active; the % refers to the signal ratio). In a few lines:
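Reporter line CRE-bla HEK 293T in dialyzed-FBS DMEM; cells preincubated 18 h, treated 3 h with compound plus NKH477 (0.25 uM final); LiveBLAzer FRET, 2 h RT.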

Experiment [14] deals with Beta-2 adrenergic receptor (Homo sapiens) (UniProt P07550). As to the kind of experiment: Adrenergic beta2 receptor (ADRB2) small molecule antagonists, cell-based qHTS assay (AID 1963592). Note: series mostly up to about 92 µM; nearly all actives have a fitted effect of over 50% in size. A digest of the protocol: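 Assay format: CHO-ADRB2 cells, 18-20hr seeding at 37C/5% CO2, then compound plus 1nM isoproterenol agonist mix for 0.5hr RT. Homogeneous time-resolved fluorescence cAMP detection after 1hr, expressed as 665/615 nm ratio.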

In experiment [15] the target is D(2) dopamine receptor (Homo sapiens) (UniProt P14416). As to the kind of experiment: Dopamine D2 receptor (DRD2) small molecule agonists, cell-based qHTS assay (AID 1963594). Note: nearly all actives have a fitted effect of over 35% in size. A digest of the protocol:
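HEK293 cells stably expressing DRD2 were cultured 24 h at 37 C, then given Ro20-1724 (0.1 mM final) and compounds for 10 min at room temperature. NKH477 (200nM) was then added for 30 min. cAMP was read by HTRF.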

The target is the same in experiment [16]. As to the kind of experiment: Dopamine D2 receptor (DRD2) small molecule antagonists, cell-based qHTS assay (AID 1963595; active = well fitted inhibition curve with a large enough effect in the signal ratio in the repeat runs, with a control signal flat; the % refers to the signal ratio). In a few lines: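 Human DRD2 antagonist qHTS measuring cAMP by HTRF. The cells are exposed to compound for 10 min, then to NKH477 (200 nM) and quinpirole (12 nM) for 30 min at RT, with Ro20-1724 (0.1 mM) present throughout.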
Experiment [17] addresses KiSS-1 receptor (Homo sapiens) (UniProt Q969F8). As to the kind of experiment: Human kisspeptin (KISS1R) small molecule agonists, calcium flux assay in KISS1R-HEK293 cells (AID 1920064; active = well fitted activation curve with a large enough effect in the repeat runs). In a few lines:
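After overnight (18 h) culture at 37 C/5% CO2, human KISS1R-HEK293 cells received calcium dye for 1 h, then test compound; emission at 540 nm (excitation 480 nm) was tracked for 3 min.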

Experiment [18] can be described thus: G protein-coupled receptor (GPCR) small molecule agonists, calcium flux assay: HEK293 wild type cell line counter screen (AID 1920065). A digest of the protocol: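 Following 18 h incubation at 37 C/5% CO2, plates got calcium dye for 1 h; compounds, ATP or DMSO were then pinned in and fluorescence followed kinetically (480/540 nm).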
A short description of experiment [19]: p53 small molecule agonists, cell-based qHTS assay with rat liver microsomes: qHTS cell viability counter screen (AID 1963580). Note: nearly all actives have a fitted effect of over 45% in size. A digest of the protocol:
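Counter screen for cytotoxicity under metabolic activation: rat liver microsomes and NADPH, 0.5 mg/mL final each, added with compounds to p53RE-bla HCT-116 cells; 16 h at 37 C, then ATP luminescence read.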

For experiment [20], the target named is Beta-2 adrenergic receptor (Homo sapiens) (UniProt P07550). The experiment is described as follows: Adrenergic beta2 receptor (ADRB2) small molecule agonists, cell-based qHTS assay (AID 1963593).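 Note: CHO cells stably overexpressing human ADRB2.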 A digest of the protocol:
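CHO cells stably over-expressing ADRB2 were plated overnight at 37C, then dosed with compounds plus a stimulation mix containing 100uM IBMX and 25uM Ro-20-1724 for 0.5hr at room temperature. cAMP was measured by HTRF competition, 1hr.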
% is set by controls: 0 for no effect and ±100 for the full control effect.

Chain of D(2) dopamine receptor (Homo sapiens) (P14416 whole entry, looked up): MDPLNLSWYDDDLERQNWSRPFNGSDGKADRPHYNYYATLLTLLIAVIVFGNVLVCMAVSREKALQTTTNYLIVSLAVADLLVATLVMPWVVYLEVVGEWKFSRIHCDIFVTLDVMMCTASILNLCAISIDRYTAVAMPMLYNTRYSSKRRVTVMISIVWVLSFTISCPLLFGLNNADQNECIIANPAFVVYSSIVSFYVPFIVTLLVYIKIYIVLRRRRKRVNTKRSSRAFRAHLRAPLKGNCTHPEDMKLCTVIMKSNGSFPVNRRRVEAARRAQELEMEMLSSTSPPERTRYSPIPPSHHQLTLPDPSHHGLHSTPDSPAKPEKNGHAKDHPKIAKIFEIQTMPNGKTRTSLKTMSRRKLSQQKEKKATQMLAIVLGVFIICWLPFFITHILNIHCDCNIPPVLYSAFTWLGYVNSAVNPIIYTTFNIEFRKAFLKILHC
Chain of Gonadotropin-releasing hormone receptor (Homo sapiens) (P30968 whole entry, looked up): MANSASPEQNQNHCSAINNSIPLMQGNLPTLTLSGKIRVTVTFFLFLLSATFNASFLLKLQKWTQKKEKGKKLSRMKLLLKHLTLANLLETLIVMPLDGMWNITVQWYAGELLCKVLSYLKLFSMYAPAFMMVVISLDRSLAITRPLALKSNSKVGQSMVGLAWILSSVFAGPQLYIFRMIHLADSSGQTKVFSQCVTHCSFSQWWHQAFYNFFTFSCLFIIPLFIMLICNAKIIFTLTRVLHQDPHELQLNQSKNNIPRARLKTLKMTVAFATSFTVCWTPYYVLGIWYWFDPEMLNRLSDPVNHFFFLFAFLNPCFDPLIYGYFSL
Chain of Beta-2 adrenergic receptor (Homo sapiens) (P07550 whole entry, looked up): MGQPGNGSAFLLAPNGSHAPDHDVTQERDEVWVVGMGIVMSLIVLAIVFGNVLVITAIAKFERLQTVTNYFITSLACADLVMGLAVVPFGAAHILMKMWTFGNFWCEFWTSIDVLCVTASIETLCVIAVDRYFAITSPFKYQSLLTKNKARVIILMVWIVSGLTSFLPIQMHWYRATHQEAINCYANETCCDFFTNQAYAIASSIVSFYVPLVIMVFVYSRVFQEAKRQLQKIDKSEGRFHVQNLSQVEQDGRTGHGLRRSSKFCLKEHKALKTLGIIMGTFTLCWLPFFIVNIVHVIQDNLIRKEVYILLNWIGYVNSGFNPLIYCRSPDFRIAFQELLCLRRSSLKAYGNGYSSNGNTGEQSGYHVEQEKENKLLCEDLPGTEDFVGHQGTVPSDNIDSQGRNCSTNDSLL
Chain of KiSS-1 receptor (Homo sapiens) (Q969F8 whole entry, looked up): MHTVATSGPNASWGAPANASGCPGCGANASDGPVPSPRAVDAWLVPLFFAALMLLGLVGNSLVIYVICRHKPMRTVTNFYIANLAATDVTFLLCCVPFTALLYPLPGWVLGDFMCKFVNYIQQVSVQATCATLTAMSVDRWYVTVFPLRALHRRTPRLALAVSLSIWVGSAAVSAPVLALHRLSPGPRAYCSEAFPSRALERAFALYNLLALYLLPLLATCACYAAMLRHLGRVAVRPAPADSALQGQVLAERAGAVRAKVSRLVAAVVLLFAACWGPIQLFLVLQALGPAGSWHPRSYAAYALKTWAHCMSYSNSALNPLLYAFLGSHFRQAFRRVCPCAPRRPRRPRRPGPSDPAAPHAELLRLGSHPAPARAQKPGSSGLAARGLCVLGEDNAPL
Chain of 5-hydroxytryptamine receptor 2A (Homo sapiens) (P28223 whole entry, looked up): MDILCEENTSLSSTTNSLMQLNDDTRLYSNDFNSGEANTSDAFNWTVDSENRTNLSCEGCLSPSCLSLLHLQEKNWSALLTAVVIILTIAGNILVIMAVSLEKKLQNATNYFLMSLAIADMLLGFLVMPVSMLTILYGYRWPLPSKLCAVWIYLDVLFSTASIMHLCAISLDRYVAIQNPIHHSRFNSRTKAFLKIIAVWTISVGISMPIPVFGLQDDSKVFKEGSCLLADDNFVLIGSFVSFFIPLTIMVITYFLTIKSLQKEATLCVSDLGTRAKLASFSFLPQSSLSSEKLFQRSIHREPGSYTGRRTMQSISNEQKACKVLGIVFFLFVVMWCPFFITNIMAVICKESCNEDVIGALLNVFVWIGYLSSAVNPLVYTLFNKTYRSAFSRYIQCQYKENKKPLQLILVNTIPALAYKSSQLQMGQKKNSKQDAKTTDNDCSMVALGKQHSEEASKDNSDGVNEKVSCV
Chain of Muscarinic acetylcholine receptor M1 (Homo sapiens) (P11229 whole entry, looked up): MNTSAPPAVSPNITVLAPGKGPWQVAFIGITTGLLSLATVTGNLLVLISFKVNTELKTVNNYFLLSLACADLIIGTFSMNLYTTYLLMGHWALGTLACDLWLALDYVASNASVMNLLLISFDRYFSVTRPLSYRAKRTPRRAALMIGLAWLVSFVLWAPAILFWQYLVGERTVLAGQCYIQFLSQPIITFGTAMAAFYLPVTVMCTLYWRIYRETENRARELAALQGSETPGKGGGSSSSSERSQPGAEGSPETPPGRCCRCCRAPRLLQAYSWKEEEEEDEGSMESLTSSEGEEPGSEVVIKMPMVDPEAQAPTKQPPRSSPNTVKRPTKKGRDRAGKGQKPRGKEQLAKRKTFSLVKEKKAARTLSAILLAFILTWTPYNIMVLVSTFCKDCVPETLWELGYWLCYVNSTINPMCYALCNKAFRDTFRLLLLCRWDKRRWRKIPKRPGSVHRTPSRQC

With `C1CCCC1`, the Potency result in experiment [1], in experiment [2], in experiment [3], in experiment [4], in experiment [5] and in experiment [6] was “inactive” each time. The Potency result in experiment [7], in [8], in [9], in experiment [10], in experiment [11] and in [12] was “inactive” throughout. The Potency entry in experiment [13], in [14], in experiment [15] and in experiment [16] was “inactive” in each case.

Take `CCC(C)S` (centres undefined): in [1], the activity, positive = activation was -3.8% [at 3.27 µM] (inactive). The activation in experiment [17] is 1.34% [at 2.72 µM] (inactive); in experiment [18], 0.0986% [at 2.04 µM] (inactive); in experiment [3], 0.369% [at 2.33 µM] (inactive); in [4] it was 1.35% [at 2.33 µM] (inactive); in experiment [7], -0.925% [at 2.33 µM] (inactive); in experiment [9] it was 0.646% [at 2.65 µM] (inactive). For the same compound, the activation in [11] was 0.317% [at 2.72 µM] (inactive); in [12] it was -0.121% [at 3.27 µM] (inactive); in experiment [15], 5.57% [at 3.27 µM] (inactive). For the same compound, the activity change, negative = cytotoxicity is 2.56% [at 2.33 µM] (inactive) in experiment [5], 2.16% [at 2.33 µM] (inactive) in experiment [19] and 10.6% [at 2.33 µM] (inactive) in [6]. The figures for the activity, negative = inhibition in experiment [8] and in [10] were 36.9% [at 2.12 µM] (inactive) and 18.7% [at 2.17 µM] (inactive), respectively. For the same compound, the activity change, negative = inhibition in experiment [13] was -3.11% [at 3.27 µM] (inactive); in experiment [14], -1.77% [at 3.27 µM] (inactive); in experiment [16], 2.46% [at 3.28 µM] (inactive).

On to `O=c1cc(-c2ccccc2)oc2ccccc12`, for which the Potency entry in [2], in experiment [17], in experiment [18], in experiment [5], in experiment [19] and in experiment [6] was “inactive” throughout. Moreover, the Potency entry in [8], in experiment [9], in [10], in experiment [11], in experiment [13] and in experiment [14] was “inactive” throughout. For the same compound, the Potency result in experiment [15] and in experiment [16] was “inactive” each time.

Consider `CC[C@]1(O)C[C@@H]2CN(CCc3c([nH]c4ccccc34)[C@@](C(=O)OC)(c3cc4c(cc3OC)N(C)[C@H]3[C@@](O)(C(=O)OC)[C@H](OC(C)=O)[C@]5(CC)C=CCN6CC[C@]43[C@@H]65)C2)C1`, for which the Potency in experiment [1] is 211 nM (active) and 596 nM (active). The Potency result in experiment [17], in experiment [18], in experiment [3], in experiment [4], in [14] and in [20] was “inactive” in each case. Further, the Potency result in experiment [15] and in experiment [16] was “inactive” throughout.

For `O=C1CCC(=O)O1`, the Potency result in experiment [1], in experiment [17], in [18], in [3], in experiment [4] and in [5] was “inactive” each time. The Potency entry in [19], in experiment [6], in [7], in experiment [8], in experiment [9] and in experiment [10] was “inactive” in each case. The Potency result in experiment [11], in [12], in experiment [13], in [20], in experiment [15] and in experiment [16] was “inactive” each time.

In the case of `C/C=C/C(=O)O`, the Potency result in [1], in experiment [17], in experiment [18], in experiment [19], in experiment [6] and in experiment [9] was “inactive” in each case. Moreover, the Potency result in experiment [10], in [12], in [13], in experiment [14], in experiment [15] and in experiment [16] was “inactive” throughout. The Potency in experiment [11] is 93.3 nM (active) and inactive.

In the case of `CO[Si](CCCNCCNCCN)(OC)OC`, the Potency result in experiment [2], in experiment [17], in experiment [18], in experiment [3], in [4] and in [19] was “inactive” throughout. The Potency entry in experiment [7], in experiment [8], in experiment [9], in experiment [10], in [11] and in [12] was “inactive” each time. The Potency entry in [13], in [14], in experiment [15] and in experiment [16] was “inactive” in each case.
